Source: PubChem BioAssay
Activity calls are given as the source filed them.

Key:
[1] = system: PRMT1 (protein arginine N-methyltransferase 1); assay: PRMT1 binders on small-molecule microarrays, primary screen, biochemical, small-molecule microarray, 635 nm fluorescence (AID 1088); conditions: small-molecule microarray binding, higher = more signal;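 further: binding of Prmt1 protein to compounds spotted on small-molecule microarray slides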
[2] = yeast growth modulation, basal conditions, primary screen, YJM789 clinical isolate, OD600, 24 h (AID 1089);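 further: growth of clinical yeast isolate S. cerevisiae YJM 789 seeded 1000 cells per well; test concentration not given here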; conditions: S. cerevisiae YJM789 growth, higher = more signal, called active from +8 up or from −8 down
[3] = fission yeast growth modulation, primary screen, strain 972, OD600, 24 h, no modulator (AID 1090);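 further: basal condition with compound alone and no growth modifier present; test concentration not given here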; conditions: S. pombe 972 growth, higher = more signal, called active from +8 up or from −8 down
[4] = S. cerevisiae growth modulation with rapamycin, primary screen, strain BY4716, OD600, 96 h (AID 1091); conditions: higher = more signal, called active from +8 up or from −8 down; further: test concentration not given here
[5] = target: Torsin-1A-interacting protein 2 (Homo sapiens) (UniProt Q8NFQ8); assay: LULL1 binders on small-molecule microarray, primary screen, cell lysate, human LULL1 lysate, 635/667 nm fluorescence (AID 1092); conditions: hLULL1 lysate binding, 635 nm fluorescence, higher = more signal;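 further: probe is lysate of COS7 cells overexpressing human LULL1; score merges per-feature 667 nm fluorescence with signal-to-noise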
Torsin-1A-interacting protein 2 (Homo sapiens), sequence (Q8NFQ8 whole entry, looked up): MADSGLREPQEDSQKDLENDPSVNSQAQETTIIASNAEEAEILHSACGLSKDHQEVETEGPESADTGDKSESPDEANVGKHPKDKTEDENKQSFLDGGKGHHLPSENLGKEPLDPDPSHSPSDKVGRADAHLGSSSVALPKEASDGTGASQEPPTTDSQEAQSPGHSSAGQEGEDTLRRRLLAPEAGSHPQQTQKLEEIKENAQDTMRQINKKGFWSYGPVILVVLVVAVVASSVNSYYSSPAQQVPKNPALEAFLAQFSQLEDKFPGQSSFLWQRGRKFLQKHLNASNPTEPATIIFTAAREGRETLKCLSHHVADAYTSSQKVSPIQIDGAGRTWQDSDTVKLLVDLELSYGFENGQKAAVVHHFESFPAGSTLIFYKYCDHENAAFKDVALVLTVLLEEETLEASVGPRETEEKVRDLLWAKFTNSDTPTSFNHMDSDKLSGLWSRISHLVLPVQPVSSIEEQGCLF

[6] = E. coli growth modulation, two-sided OD650, primary screen, E. coli filamentation project, strain DRC41, 24 h (AID 1093); conditions: OD650, 24 h, higher = more signal, called active from +8 up or from −8 down;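 further: MC1000 strain lacking acrAB efflux and sulA so SOS filamentation is blocked; test concentration not given here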
[7] = small-molecule microarray binders of probe aLefty2, primary screen, biochemical, biotinylated probe, 635/667 nm fluorescence (AID 1094); conditions: higher = more signal;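 further: score merges spot fluorescence near 667 nm with spot signal-to-noise ratio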
[8] = system: Noggin (protein binding on small-molecule microarray); assay: Noggin binders on small-molecule microarray, primary screen, biochemical, 635/667 nm fluorescence (AID 1095); conditions: 635 nm fluorescence, higher = more signal;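 further: score merges 667 nm feature fluorescence with signal to noise over triplicate slides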
[9] = target: Neurogenic locus notch homolog protein 3 (Homo sapiens) (UniProt Q9UM47); assay: NOTCH3 binders on small-molecule microarray, primary screen, biochemical, 635/667 nm fluorescence (AID 1096); conditions: NOTCH3 binding, 635 nm fluorescence, higher = more signal
Neurogenic locus notch homolog protein 3 (Homo sapiens), sequence (Q9UM47 whole entry, looked up): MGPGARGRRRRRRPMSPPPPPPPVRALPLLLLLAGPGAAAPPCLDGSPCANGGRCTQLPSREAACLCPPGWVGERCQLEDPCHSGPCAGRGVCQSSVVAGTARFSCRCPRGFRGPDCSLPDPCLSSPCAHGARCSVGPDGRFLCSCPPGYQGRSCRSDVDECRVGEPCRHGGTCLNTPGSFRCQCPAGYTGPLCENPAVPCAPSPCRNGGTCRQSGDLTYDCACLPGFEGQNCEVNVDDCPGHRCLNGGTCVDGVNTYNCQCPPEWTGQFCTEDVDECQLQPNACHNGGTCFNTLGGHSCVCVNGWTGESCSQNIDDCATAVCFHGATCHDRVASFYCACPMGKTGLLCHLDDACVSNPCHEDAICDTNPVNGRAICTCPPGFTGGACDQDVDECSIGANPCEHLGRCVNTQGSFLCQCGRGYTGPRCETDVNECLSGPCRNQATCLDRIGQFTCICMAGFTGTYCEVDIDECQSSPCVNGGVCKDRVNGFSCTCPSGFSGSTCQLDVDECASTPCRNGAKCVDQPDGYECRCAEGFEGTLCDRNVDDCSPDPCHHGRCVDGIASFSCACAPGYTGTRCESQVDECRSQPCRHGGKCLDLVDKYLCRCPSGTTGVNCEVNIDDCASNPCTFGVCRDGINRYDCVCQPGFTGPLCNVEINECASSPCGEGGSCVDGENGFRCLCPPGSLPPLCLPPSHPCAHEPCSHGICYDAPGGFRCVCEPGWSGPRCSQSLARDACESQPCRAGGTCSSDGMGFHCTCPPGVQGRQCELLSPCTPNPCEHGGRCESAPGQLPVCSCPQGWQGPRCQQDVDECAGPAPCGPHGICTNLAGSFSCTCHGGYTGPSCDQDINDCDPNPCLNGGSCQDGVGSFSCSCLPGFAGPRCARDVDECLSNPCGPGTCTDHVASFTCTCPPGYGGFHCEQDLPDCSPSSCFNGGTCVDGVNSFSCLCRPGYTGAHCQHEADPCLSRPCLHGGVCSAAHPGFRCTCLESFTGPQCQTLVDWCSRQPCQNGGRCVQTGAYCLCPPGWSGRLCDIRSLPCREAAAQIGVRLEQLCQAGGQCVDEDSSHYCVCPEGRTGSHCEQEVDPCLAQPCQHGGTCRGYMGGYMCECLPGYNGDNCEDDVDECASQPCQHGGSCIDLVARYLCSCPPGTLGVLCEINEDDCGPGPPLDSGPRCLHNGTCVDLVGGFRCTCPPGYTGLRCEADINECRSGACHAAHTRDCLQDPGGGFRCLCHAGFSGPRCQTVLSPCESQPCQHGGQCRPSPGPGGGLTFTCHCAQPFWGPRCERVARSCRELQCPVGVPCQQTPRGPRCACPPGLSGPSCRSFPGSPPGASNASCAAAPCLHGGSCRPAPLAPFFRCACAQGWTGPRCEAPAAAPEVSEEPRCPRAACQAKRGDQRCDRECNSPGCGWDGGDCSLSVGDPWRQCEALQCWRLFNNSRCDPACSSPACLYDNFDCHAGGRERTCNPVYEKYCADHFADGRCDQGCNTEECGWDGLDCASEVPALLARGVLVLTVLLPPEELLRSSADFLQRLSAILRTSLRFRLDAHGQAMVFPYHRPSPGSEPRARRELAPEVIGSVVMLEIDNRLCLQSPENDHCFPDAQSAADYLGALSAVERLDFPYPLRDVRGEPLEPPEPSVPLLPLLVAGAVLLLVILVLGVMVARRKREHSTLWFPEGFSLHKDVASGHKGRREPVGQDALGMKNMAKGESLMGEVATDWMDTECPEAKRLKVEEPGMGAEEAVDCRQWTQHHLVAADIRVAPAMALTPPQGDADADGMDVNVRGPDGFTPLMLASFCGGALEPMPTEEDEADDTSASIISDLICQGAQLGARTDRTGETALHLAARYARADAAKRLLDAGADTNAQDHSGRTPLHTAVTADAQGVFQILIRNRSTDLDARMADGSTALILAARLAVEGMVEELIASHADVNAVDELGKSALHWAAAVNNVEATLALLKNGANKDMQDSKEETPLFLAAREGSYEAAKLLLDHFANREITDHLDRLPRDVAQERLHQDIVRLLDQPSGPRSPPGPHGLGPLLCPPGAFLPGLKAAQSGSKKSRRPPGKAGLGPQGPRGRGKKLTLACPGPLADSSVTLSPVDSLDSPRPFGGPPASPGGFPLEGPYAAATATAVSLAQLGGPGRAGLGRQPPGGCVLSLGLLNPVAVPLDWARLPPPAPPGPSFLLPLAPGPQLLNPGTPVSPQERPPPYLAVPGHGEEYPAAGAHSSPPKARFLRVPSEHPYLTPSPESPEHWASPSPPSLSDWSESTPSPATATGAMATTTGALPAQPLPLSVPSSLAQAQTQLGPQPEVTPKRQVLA

[10] = small-molecule microarray binders of probe aEGFR, primary screen, biochemical, biotinylated probe, 635/667 nm fluorescence (AID 1097); conditions: higher = more signal;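 further: probe is a biotinylated anti-EGFR antibody binding compounds printed on slides; score combines fluorescence near 667 nm and signal to noise of each spot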
[11] = system: Plasmodium falciparum Sir2 (PF13_0152, Sir2A); assay: pfSir2 binders on small-molecule microarrays, primary screen, biochemical, small-molecule microarray, 635 nm fluorescence (AID 1098); conditions: small-molecule microarray binding, fluorescence 635 nm; higher = more signal;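 further: score merges spot fluorescence intensity with its signal-to-noise ratio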
[12] = small-molecule microarray binders of probe aDKK1, primary screen, biochemical, biotinylated probe, 635/667 nm fluorescence (AID 1099); conditions: higher = more signal;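 further: score merges 667nm spot fluorescence with signal to noise across triplicate slides; reference of the scale not given here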
[13] = small-molecule microarray binders of probe aCHRDL2, primary screen, biochemical, biotinylated probe, 635/667 nm fluorescence (AID 1100); conditions: higher = more signal
[14] = splicing luciferase reporter signal modulators, primary screen, spliceosome inhibition project, cell-based, HEK293, splice +/- reporter (AID 1101); conditions: luminescence, 24 h, higher = more signal, called active from +8 up or from −8 down;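 further: HEK293 cells carrying a splicing-competent luciferase reporter gene; test concentration not given here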
[15] = target: Fibroblast growth factor 10 (Homo sapiens) (UniProt O15520); assay: FGF10 binders on small-molecule microarrays, primary screen, biochemical, small-molecule microarray, 635 nm fluorescence (AID 1102); conditions: FGF10 binding, fluorescence 635 nm, higher = more signal
Fibroblast growth factor 10 (Homo sapiens), sequence (O15520 whole entry, looked up): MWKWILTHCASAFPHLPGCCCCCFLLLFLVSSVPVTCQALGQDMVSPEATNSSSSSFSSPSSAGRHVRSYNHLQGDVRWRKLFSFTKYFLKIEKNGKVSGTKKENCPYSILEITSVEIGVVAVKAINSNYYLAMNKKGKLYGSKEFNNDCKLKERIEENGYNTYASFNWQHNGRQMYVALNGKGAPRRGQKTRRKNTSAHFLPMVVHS

[16] = system: glycogen synthase kinase-3 (GSK3A per assay name; protocol says GSK3B); assay: GSK3 binders on small-molecule microarrays, primary screen, biochemical, small-molecule microarray, 635 nm fluorescence, GSK3A (AID 1103); conditions: small-molecule microarray binding, fluorescence 635 nm; higher = more signal; further: the record names both GSK3A and GSK3B
[17] = target: Epidermal growth factor receptor (Homo sapiens) (UniProt P00533); assay: EGFR binders on small-molecule microarrays, primary screen, biochemical, small-molecule microarray, 635 nm fluorescence (AID 1104); conditions: EGFR binding, higher = more signal;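 further: score merges 667 nm emission intensity with spot signal to noise over triplicate slides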
Epidermal growth factor receptor (Homo sapiens), sequence (P00533 whole entry, looked up): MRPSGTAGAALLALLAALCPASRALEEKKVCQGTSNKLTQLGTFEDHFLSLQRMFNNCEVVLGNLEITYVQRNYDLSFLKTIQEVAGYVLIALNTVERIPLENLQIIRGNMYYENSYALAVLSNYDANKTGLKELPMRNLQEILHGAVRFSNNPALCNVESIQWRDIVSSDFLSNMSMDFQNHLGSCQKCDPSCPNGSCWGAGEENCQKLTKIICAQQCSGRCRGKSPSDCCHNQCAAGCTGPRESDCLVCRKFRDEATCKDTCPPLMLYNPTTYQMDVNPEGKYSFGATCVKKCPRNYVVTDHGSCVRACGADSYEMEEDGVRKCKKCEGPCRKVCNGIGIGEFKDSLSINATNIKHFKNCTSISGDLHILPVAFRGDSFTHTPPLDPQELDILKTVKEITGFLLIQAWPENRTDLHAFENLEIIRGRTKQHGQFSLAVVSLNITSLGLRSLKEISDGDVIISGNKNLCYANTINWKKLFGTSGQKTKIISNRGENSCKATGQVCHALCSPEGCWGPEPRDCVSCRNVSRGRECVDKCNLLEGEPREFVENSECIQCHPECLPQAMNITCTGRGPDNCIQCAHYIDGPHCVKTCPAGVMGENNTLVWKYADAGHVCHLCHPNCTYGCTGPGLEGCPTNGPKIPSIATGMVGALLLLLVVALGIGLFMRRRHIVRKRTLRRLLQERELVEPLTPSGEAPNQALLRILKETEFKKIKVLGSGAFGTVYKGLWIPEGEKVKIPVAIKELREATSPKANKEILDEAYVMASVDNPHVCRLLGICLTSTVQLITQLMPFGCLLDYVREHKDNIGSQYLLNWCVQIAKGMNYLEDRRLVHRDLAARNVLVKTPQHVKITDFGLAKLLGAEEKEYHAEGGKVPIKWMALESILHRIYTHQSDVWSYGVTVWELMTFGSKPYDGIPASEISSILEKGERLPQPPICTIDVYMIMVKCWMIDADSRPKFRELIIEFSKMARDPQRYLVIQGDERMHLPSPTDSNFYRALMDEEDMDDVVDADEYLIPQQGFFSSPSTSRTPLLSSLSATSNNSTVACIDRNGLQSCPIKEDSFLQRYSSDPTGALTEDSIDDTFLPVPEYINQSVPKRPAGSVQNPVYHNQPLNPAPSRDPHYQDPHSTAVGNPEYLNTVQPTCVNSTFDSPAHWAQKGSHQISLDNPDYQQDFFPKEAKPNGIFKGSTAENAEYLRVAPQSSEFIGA

[18] = target: Follistatin-related protein 3 (Homo sapiens) (UniProt O95633); assay: FSTL3 binders on small-molecule microarrays, primary screen, biochemical, small-molecule microarray, 635 nm fluorescence (AID 1105); conditions: FSTL3 binding, higher = more signal;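 further: score merges emission near 667 nm and signal to noise per printed spot across three slides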
Follistatin-related protein 3 (Homo sapiens), sequence (O95633 whole entry, looked up): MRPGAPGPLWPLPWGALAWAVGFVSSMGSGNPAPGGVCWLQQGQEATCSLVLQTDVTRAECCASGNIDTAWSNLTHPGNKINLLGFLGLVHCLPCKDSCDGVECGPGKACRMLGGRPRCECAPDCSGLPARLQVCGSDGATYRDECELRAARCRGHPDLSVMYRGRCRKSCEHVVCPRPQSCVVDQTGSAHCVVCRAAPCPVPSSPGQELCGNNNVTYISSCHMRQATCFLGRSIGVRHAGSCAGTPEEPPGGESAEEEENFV

[19] = target: Dickkopf-related protein 1 (Homo sapiens) (UniProt O94907); assay: DKK1 binders on small-molecule microarrays, primary screen, biochemical, small-molecule microarray, 635 nm fluorescence scan (AID 1106); conditions: DKK1 binding, higher = more signal;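 further: score merges emission near 667 nm with signal to noise over three replicate slides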
Dickkopf-related protein 1 (Homo sapiens), sequence (O94907 whole entry, looked up): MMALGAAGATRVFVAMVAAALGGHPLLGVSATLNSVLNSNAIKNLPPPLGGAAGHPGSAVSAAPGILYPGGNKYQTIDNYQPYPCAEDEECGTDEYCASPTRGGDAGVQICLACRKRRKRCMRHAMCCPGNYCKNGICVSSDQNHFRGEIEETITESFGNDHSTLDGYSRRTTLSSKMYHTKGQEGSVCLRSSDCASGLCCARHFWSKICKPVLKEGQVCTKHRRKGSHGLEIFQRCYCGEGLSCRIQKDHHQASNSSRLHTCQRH

[20] = system: Inhibin beta A chain (activin A); assay: INHBA (activin A) binders on microarrays, primary screen, biochemical, small-molecule microarray, 635 nm fluorescence scan (AID 1107); conditions: small-molecule microarray binding, higher = more signal;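 further: mouse activin A protein probed at 4.33 µg/mL on printed slides; score merges bound-protein fluorescence near 667 nm with spot signal-to-noise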

SMILES	composite z-score [1]	z-score [2]	z-score [3]	z-score [4]	composite z-score [5]	z-score [6]	composite z-score [7]	composite z-score [8]	composite z-score [9]	composite z-score [10]	composite z-score [11]	composite z-score [12]	composite z-score [13]	z-score [14]	composite z-score [15]	composite z-score [16]	composite z-score [17]	composite z-score [18]	composite z-score [19]	composite z-score [20]
O=C(NC1CC1)[C@@H]1c2ccccc2C(=O)N(Cc2ccc(OC(F)(F)F)cc2)[C@H]1c1ccc(CO)cc1	0.696	-0.112 (inactive)	-0.636 (inactive)	-1.51 (inactive)	1.76	0.577 (inactive)	-0.0943	0.818	0.377	-0.0679	0.572	-0.082	0.111	-0.599 (inactive)	0.567	-0.589	0.0972	0.301	0.864	0.301
COC(=O)C1(Cc2ccccc2)C=C2C(=C(C)C(=O)C2C)CN1 (stereo not given)	-0.467	-1.06 (inactive)	0.163 (inactive)	-0.0472 (inactive)	2.04	-0.366 (inactive)	0.732	-0.233	-0.016	-0.0146	1.66	1.21	1.22	1.44 (inactive)	0.231	-0.333	-0.362	0.513	-0.424	1.43
COc1ccc([Si](C)(C)[C@H]2[C@H](CC(=O)N3Cc4ccccc4C[C@H]3CO)O[C@@]3(C(=O)N(c4ccccc4)c4ccccc43)[C@@H]2C)cc1	1.53	-2.39 (inactive)	-1.61 (inactive)	-0.776 (inactive)	1.47	1.65 (inactive)	-0.0088	1.85	1.09	0.0059	1.64	-0.179	-0.339	-0.691 (inactive)	1.11	1.27	1.13	1.45	0.75	1.47
C=C(/C(=C/C[C@@H](OC(C)=O)c1cccc(OCCO)c1)c1cnc2ccccc2c1)C(C)C	1.55	0.0631 (inactive)	-0.396 (inactive)	-0.28 (inactive)	0.77	0.974 (inactive)	-0.207	2.09	0.801	-0.139	0.85	-0.268	0.0363	-0.664 (inactive)	0.706	0.612	0.324	1.37	0.625	1.56
O=C(N1CCOCC1)[C@@]1(Cc2ccccc2)COC(c2ccc(OCCCO)cc2)=N1	0.88	-0.731 (inactive)	-5.55 (inactive)	-1.39 (inactive)	2.95	2.88 (inactive)	0.588	-0.622	0.116	0.518	0.666	1.23	0.84	-0.694 (inactive)	0.132	0.983	-0.309	-0.65	-0.161	0.573
COc1ccc(C#Cc2ccc3c(c2)[C@]2(C(=O)N3)[C@H](C(=O)O)[C@H]3C(=O)O[C@H](c4ccccc4)[C@H](c4ccccc4)N3[C@@H]2c2ccccc2OCCO)cc1	1.54	1.79 (inactive)	0.549 (inactive)	0.705 (inactive)	2.2	0.969 (inactive)	-0.321	0.597	1.04	0.0458	1.54	-0.161	-0.126	-2.14 (inactive)	1.16	1.31	0.481	0.509	0.301	-0.658
